Reference: PubChem BioAssay (NCATS)
Records with an inconclusive call do not appear. Unmarked numbers belong to inactive results. Calls of active or inactive are those of the source. Calls come from the whole dose curve; as a rule, active = well fitted activation curve with a large enough effect; inconclusive = small, poorly fitted or top-dose-only effect; inactive = no such curve, though single readings can be large or run the other way. Square brackets hold non-standard residues; d marks the D form. Peptide text beside a SMILES is read from it. ξ: configuration not given here. ξPhe(βξ-Me) = CC(c1ccccc1)C(N)C(=O)O; GABA = NCCCC(=O)O
Potency is the fitted concentration of half-maximal effect.

These compounds were tested against Cellular tumor antigen p53 (Homo sapiens) (UniProt P04637) (assay: Primary qHTS for small molecule compounds that upregulate eGFP-tagged delta133p53alpha (in N-terminal) cells. (AID 2060322; note: nearly all actives have a fitted effect of over 75% in size;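 for activation: series mostly up to about 56 µM; 0% = DMSO vehicle and 100% = reference activator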)). Conditions: NCI-H358 eGFP-delta133p53alpha fluorescence, 24 h; activation: stronger effect = higher value.
Cellular tumor antigen p53 (Homo sapiens), sequence (P04637 whole entry, looked up): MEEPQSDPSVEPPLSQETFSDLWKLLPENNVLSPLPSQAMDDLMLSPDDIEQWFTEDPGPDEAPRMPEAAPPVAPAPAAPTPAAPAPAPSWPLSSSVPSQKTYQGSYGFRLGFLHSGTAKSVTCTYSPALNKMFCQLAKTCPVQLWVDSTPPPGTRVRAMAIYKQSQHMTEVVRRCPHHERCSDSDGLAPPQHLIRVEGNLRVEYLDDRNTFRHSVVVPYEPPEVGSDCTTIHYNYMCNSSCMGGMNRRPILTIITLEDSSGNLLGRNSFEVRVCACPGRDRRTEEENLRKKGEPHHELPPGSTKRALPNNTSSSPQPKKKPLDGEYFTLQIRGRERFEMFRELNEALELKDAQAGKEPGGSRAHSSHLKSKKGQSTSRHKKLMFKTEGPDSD
Summary of the method: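 NCI-H358 cells pre-induced 24 h with 10 ng/ml doxycycline to express N-terminal eGFP-delta133p53alpha, then dosed 24 h at 37C without doxycycline; fixed, Hoechst-stained, GFP intensity by laser scanning cytometry, normalized to DMSO (0%) and 57.5 uM 5-azacytidine (100%).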
For COc1cc2ncnc(Nc3ccc(F)c(Cl)c3)c2cc1OCCCN1CCOCC1, the activation was -5.67%. For CC1(CO)CCCC2(C)C1C(OC(=O)c1ccccc1)C=C1C(=O)OCC12O (stereo not given), the Potency was 20.9 µM (active). CC1[C@@H](O)[C@@H](O)C2[C@]3(C)C(C[C@H]4OC(=O)[C@H](O)[C@]1(O)[C@@]24C)C(C)(O)C[C@H](O)[C@H]3O (stereo not given in full) showed an activation of -16%. C[C@@H]1CCC2C(C)(C)[C@H](O)CC[C@]2(C)[C@@]12Cc1c(O)cc3c(c1O2)CN([C@@H](CCC(=O)O)C(=O)O)C3=O (stereo not given in full) showed an activation of -9.16%. N#Cc1ccc(N2N=C3c4ccc(C(=O)O)cc4CC[C@@H]3[C@@H]2C2CCCC2)cc1Cl was tested, and the activation was -25%. Work on Nc1nc(Cl)nc2c1ncn2C1OC(CO)C(O)C1F (stereo not given) yielded an activation of 0%. C[C@H]1CC[C@@H]2N(C1)C[C@@H]1[C@H]([C@@H](O)[C@H](O)[C@]3(O)[C@H]1C[C@@]14OC5(O)[C@@H](C[C@@H](O)[C@@H]31)[C@]4(C)CC[C@@H]5O)[C@]2(C)O gave an activation of 0%. Compound CC(C)COc1ccc(CNC(=O)N(Cc2ccc(F)cc2)C2CCN(C)CC2)cc1 has an activation of -15.7%. In the case of CC[C@]1(O)CC2CN(CCc3c([nH]c4ccccc34)[C@@](C(=O)OC)(c3cc4c(cc3OC)N(C=O)[C@H]3[C@@](O)(C(=O)OC)[C@H](OC(C)=O)[C@]5(CC)C=CCN6CC[C@]43[C@@H]65)C2)C1 (stereo not given in full), the activation is reported as -0.333%. For C=C(CCO)C(=O)OCC1OCC(OC(=O)C(=C)CCO[C@@H]2O[C@H](COC(=O)C(=C)CCO[C@@H]3O[C@H](CO)[C@@H](O)[C@H](O)[C@H]3O)[C@@H](O)[C@H](O)[C@H]2O)C(O)C1O (stereo not given in full), the activation was 11.5%. CC1NC(=O)CCCNC(=O)C(Cc2c[nH]c3ccccc23)NC(=O)C(C)NC(=O)C(C(C)C)NC(=O)C(C(C)c2ccccc2)NC(=O)C(C(C)C)NC1=O (stereo not drawn) (cyclo([GABA]AV[ξPhe(βξ-Me)]VAW); configuration not given here) gave an activation of 6.11%. C/C=C/C=C/C=C/C(=O)N(C)C(C(=O)NC(C)C(=O)N1CCCC1C(N)=O)C(C)C (stereo not given) was tested, and the activation was 17.6%. O=C(O)/C=C/c1ccc2occc2c1O[C@@H]1O[C@H](CO)[C@@H](O)[C@H](O)[C@H]1O showed an activation of 8.4%. Work on C[C@@H]1CC[C@]2(C(=O)O)CC[C@]3(C)C(=CCC4[C@@]5(C)C[C@@H](O)[C@H](O)[C@@](C)(CO)C5CC[C@]43C)C2[C@]1(C)O (stereo not given in full) yielded an activation of 29.5%. Compound C[C@]1(O)CC[C@@H]2C(C(=O)O)=CO[C@@H](O[C@@H]3O[C@H](COC(=O)/C=C/c4ccc(O)c(O)c4)[C@@H](O)[C@H](O)[C@H]3O)[C@@H]21 has an activation of 0%. O=C(/C=C/c1ccc(O)cc1)OC[C@H]1O[C@@H](OC(=O)/C=C/c2ccccc2)[C@H](O)[C@@H](O)[C@@H]1O was tested, and the activation was -1.53%. Cc1ccc(N2CCN(S(=O)(=O)N3CCCCC3)CC2)c(C)c1 showed an activation of 17.9%. CC(O)C(C)n1ncn(-c2ccc(N3CCN(c4ccc(OCC5COC(Cn6cncn6)(c6ccc(Cl)cc6Cl)O5)cc4)CC3)cc2)c1=O (stereo not given) was tested, and the activation was -5.67%. COc1ccc(OC2OC(CO[C@@H]3O[C@@H](C)[C@H](O)[C@@H](O)[C@H]3O)C(O)C(O)C2O)cc1OC (stereo not given in full) showed an activation of 8.4%. Work on Cc1ccn(-c2cc(Cl)ccc2[C@@H](Oc2cc(-c3ccc(C[C@H](N)C(=O)O)cc3)nc(N)n2)C(F)(F)F)n1 yielded an activation of -7%. Cc1ccccc1NC(=O)Nc1ccc(CC(=O)N(C)[C@@H](CC(C)C)C(=O)NCC[C@H](NC(=O)[C@@H]2CCCN2S(=O)(=O)c2cc(Cl)cc(Cl)c2)C(=O)O)cc1 showed an activation of 1.67%. COC(=O)C1C(O)CCC2CN3CCc4c([nH]c5ccccc45)C3CC21 (stereo not given) was tested, and the activation was 23.2%. In the case of CC(=O)OC1C(O)CC2(C)C(CCC3(C)C2CC=C2C4C5(CCC(CO[C@@H]6O[C@H](CO)[C@@H](O)[C@H](O)[C@H]6O)(OC5=O)C4(C)O)C(O)CC23C)C1(C)C (stereo not given in full), the activation is reported as -11.5%. For COC(=O)[C@]12C(=O)C(C)=C(O)[C@@]1(C)C(C)=CC1[C@@]34CC[C@@H](OC(C)=O)C(C)(C)C3[C@H](C[C@]12C)OC4=O (stereo not given in full), the activation was 2.29%. CC(C)=CCC(O)/C(C)=C/CO[C@@H]1O[C@H](CO)[C@@H](O)[C@H](O)[C@H]1O (stereo not given in full) showed an activation of -15.2%.
